# Target: KRTAP13-1
# Assay: pooled miR-30 sensor sort-seq; sequence = guide strand
# Conditions: shRNA
# Also: reference of the scale not given here.
row,Sequence,sensor-assay potency score (higher = more potent)
1,TGGTCTGTAGCAAGAAGACTGG,-0.92
2,TAGCAAGAAGACTGGCAGCTCC,-0.434
3,TCCAACGCCATAGCCCAGGGAA,-1.31
4,TAGACCTGGTTGCTGGGGTAGG,-1.13
5,TAGGAAAAGCCACAGGAGGAGG,-1.49
6,TAGAATAAGAGGCTAATTCTTT,-0.634
7,TCTGTAGCAAGAAGACTGGCAG,0.163
8,TCCACATAGGATGTCTGGCAGC,-1.92
9,TTGGTCTGTAGCAAGAAGACTG,-0.458
10,ACATAGGATGTCTGGCAGCTGG,-1.73
11,TAACCCAGGGATCTGAAGCCAC,-0.898

# Target: KRTAP13-2
# Assay: as above
# Conditions: shRNA
row,Sequence,sensor-assay potency score (higher = more potent)
1,ACAGCTTCCATAACCCAGGGAT,-0.532
2,TCCAGATCCATAGCCGAGGGAA,-1.28
3,TCGTCTTGCAAGGACTGCAGAG,-0.616
4,TGGTCTGTAACAAGGAGACTGG,-0.828

# Source: the OligoGym collection
